Data taken from paper PMC7862700, “An all-to-all approach to the identification of sequence-specific readers for epigenetic DNA modifications on cytosine”.

Columns and labels:
Assay in all cases: DAPPL (digital affinity profiling via proximity ligation, sequencing); 10 mM Tris-HCl pH 7.5, 50 mM NaCl, 1 mM DTT, 4% glycerol, room temperature, 30 min; GST-TFs on glutathione beads, 16-mer random dsDNA library, 0.1% formaldehyde crosslink after washing; high values mean tight binding
Conditions in all cases: protein: recombinant; tags: N-terminal GST; dsDNA, one strand shown
ELK1 = biological target: T1, ELK1 (Homo sapiens, UniProt P19419 1-428)
T1 sequence: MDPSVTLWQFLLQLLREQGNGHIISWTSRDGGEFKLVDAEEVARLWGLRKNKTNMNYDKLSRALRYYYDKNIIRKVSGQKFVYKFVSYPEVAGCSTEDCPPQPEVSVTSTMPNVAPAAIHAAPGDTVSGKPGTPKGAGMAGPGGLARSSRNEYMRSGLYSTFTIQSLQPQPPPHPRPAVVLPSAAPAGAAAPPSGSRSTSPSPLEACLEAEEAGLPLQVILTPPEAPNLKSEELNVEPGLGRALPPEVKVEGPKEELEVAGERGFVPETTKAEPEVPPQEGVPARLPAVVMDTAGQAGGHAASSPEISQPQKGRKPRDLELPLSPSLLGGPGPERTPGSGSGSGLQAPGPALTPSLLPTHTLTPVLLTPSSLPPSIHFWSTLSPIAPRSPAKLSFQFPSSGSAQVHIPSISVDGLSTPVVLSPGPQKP
Summary of the method: (§1)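 A tag-only sample was pooled with DNA-barcoded human transcription factors that had been expressed in yeast as GST fusions and captured on glutathione beads. The pools were incubated for 30 min at room temperature with 200 nmole of a random double-stranded 16-mer DNA library in Tris/NaCl/DTT/glycerol buffer, then washed, crosslinked with 0.1% formaldehyde, proximity-ligated (BsaI/T4 ligase, 1 h, 37 °C), PCR-amplified and sequenced on an Illumina NextSeq500. Binding signal is each hexamer's read frequency for a factor divided by its frequency for the tag-only sample.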

GABPA = biological target: T2, GABPA (Homo sapiens, UniProt Q06546 1-454)
T2 sequence: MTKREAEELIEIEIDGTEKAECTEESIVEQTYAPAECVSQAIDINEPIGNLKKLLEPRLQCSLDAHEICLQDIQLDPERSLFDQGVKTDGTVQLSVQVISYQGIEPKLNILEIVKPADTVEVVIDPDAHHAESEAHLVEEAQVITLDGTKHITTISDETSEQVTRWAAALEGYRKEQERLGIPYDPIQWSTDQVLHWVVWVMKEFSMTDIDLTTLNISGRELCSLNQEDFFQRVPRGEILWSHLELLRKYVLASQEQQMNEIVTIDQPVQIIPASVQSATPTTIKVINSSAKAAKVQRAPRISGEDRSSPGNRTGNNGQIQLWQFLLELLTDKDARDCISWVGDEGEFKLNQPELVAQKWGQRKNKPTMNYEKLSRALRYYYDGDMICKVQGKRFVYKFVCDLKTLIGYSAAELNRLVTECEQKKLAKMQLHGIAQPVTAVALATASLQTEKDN
Summary of the method: as §1

ERG = biological target: T3, ERG (Homo sapiens, UniProt P11308 1-479)
T3 sequence: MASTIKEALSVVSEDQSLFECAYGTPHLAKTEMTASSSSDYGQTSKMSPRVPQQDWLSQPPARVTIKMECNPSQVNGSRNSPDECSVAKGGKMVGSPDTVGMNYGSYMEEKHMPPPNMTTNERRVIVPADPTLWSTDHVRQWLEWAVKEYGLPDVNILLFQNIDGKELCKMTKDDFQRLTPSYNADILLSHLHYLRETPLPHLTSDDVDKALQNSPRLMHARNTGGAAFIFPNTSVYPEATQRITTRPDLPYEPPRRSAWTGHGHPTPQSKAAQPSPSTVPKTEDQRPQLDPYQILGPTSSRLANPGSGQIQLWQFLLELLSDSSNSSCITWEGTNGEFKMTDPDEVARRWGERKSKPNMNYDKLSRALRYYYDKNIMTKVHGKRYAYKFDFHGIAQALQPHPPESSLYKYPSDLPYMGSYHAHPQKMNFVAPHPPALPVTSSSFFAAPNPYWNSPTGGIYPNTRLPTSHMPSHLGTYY
Summary of the method: as §1

ELF1 = ELF1 (Homo sapiens, UniProt P32519 1-619)
Chain of ELF1 (P32519 whole entry): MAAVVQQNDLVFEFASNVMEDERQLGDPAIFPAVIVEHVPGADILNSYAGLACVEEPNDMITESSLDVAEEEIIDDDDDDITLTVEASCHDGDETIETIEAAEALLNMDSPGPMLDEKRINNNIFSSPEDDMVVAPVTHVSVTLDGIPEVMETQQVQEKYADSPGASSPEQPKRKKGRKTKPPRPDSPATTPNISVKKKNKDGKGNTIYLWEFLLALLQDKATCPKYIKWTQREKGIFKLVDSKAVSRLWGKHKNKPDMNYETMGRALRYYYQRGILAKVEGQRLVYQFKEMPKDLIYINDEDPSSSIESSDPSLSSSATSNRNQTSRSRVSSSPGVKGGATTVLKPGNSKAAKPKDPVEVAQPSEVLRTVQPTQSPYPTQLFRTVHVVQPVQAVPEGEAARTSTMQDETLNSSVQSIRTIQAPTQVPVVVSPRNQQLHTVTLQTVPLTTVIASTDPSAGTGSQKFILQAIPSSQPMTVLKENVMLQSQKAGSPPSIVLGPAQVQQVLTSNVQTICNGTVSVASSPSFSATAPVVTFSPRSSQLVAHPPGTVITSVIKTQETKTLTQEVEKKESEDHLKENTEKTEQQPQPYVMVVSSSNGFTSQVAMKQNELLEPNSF
Summary of the method: as §1

EHF = biological target: T4, EHF (Homo sapiens, UniProt Q9NZC4 1-300)
T4 sequence: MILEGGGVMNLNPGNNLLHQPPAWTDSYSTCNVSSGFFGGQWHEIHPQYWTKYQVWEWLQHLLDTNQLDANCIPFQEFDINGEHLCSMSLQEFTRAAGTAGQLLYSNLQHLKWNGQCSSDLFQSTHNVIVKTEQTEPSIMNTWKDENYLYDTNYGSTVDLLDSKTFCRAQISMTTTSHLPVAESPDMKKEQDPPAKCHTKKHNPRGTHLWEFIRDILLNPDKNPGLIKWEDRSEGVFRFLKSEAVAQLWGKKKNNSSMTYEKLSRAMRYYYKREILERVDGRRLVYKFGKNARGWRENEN
Summary of the method: as §1

SPIB = SPIB (Homo sapiens, UniProt Q01892 1-262)
Chain of SPIB (Q01892 whole entry): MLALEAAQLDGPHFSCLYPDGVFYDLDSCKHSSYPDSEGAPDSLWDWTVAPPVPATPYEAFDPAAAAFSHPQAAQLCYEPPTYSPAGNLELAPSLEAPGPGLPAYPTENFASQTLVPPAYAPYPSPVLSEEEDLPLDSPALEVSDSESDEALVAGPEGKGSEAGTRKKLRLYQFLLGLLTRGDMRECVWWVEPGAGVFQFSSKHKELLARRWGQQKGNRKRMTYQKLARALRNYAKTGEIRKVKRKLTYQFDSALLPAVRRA
Summary of the method: as §1

FEV = biological target: T5, FEV (Homo sapiens, UniProt Q99581 1-238)
T5 sequence: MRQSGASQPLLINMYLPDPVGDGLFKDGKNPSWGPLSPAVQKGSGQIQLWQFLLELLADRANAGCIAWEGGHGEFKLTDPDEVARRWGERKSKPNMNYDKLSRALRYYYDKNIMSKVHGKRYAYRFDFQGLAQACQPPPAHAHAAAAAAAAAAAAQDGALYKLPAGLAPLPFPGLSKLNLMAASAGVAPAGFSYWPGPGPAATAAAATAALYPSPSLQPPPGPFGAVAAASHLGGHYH
Summary of the method: as §1

ETV5 = ETV5 (Homo sapiens, UniProt P41161 1-510)
Chain of ETV5 (P41161 whole entry): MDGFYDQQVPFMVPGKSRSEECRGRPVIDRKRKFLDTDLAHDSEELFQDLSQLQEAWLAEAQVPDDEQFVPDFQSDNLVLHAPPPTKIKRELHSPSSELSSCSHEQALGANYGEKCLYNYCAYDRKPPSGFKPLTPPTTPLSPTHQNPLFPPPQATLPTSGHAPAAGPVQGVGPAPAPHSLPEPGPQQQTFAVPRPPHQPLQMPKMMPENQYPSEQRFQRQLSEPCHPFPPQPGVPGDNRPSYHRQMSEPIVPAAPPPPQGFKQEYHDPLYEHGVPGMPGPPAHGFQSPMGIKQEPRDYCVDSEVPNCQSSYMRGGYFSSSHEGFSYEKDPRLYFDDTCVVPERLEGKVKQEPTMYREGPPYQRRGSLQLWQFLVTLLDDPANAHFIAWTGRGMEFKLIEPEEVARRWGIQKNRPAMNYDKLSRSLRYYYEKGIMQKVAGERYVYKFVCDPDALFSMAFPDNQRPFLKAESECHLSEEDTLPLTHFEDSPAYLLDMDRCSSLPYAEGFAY
Summary of the method: as §1

ELF4 = ELF4 (Homo sapiens, UniProt Q99607 1-663)
Chain of ELF4 (Q99607 whole entry): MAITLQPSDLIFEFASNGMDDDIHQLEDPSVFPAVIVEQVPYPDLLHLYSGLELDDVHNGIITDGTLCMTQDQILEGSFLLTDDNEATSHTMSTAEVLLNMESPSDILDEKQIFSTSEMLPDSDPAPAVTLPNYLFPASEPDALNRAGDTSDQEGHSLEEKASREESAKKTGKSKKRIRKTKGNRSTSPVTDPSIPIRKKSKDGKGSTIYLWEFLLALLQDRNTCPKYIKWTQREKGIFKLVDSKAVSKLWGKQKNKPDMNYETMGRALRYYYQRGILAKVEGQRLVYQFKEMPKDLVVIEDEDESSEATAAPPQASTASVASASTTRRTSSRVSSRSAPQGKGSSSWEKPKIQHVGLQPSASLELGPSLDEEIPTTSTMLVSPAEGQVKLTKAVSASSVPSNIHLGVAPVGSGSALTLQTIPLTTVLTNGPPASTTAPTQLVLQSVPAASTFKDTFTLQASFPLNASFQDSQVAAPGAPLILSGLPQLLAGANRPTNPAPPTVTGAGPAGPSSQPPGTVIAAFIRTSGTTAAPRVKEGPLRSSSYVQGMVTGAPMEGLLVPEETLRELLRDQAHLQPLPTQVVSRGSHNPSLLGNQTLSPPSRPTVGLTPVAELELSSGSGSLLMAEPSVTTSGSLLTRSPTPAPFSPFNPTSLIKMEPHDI
Summary of the method: as §1

ELK4 = biological target: T6, ELK4 (Homo sapiens, UniProt P28324-2 1-405)
T6 sequence: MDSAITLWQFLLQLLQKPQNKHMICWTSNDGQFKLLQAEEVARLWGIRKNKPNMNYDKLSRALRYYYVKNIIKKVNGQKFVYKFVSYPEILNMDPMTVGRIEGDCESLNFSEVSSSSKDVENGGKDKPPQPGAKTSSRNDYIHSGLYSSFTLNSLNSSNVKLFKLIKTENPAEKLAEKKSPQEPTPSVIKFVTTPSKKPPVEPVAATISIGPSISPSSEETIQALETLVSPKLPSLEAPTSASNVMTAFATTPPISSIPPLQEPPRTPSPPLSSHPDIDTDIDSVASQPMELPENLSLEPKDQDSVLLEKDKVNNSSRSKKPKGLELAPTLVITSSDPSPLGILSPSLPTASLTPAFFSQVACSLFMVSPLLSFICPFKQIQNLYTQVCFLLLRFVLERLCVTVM
Summary of the method: as §1

ELF3 = biological target: T7, ELF3 (Homo sapiens, UniProt P78545 1-371)
T7 sequence: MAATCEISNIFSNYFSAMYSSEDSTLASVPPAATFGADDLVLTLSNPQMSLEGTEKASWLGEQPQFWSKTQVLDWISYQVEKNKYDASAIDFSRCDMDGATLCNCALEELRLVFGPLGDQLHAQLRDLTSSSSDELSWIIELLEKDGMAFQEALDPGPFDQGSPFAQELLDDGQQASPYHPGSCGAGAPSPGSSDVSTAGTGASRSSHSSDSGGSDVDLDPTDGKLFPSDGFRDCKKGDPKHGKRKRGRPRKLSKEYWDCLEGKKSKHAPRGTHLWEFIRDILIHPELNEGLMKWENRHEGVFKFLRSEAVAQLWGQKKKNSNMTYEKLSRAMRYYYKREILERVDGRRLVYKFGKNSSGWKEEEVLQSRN
Summary of the method: as §1

ETV1 = ETV1 (Homo sapiens, UniProt P50549 1-477)
Chain of ETV1 (P50549 whole entry): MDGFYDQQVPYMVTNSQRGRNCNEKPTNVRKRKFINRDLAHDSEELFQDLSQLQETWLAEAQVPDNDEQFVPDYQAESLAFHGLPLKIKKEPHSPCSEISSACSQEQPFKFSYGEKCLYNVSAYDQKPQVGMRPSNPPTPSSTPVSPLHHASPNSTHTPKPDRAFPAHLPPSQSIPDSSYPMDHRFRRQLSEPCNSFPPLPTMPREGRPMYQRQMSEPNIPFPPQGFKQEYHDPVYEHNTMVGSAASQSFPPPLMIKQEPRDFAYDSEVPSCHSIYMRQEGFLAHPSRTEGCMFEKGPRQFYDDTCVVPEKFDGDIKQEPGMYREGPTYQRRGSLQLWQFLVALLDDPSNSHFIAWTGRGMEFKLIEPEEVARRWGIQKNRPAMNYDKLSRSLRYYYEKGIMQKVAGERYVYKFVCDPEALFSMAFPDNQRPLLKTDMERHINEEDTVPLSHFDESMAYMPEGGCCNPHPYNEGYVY
Summary of the method: as §1

ERF = biological target: T8, ERF (Homo sapiens, UniProt P50548 1-548)
T8 sequence: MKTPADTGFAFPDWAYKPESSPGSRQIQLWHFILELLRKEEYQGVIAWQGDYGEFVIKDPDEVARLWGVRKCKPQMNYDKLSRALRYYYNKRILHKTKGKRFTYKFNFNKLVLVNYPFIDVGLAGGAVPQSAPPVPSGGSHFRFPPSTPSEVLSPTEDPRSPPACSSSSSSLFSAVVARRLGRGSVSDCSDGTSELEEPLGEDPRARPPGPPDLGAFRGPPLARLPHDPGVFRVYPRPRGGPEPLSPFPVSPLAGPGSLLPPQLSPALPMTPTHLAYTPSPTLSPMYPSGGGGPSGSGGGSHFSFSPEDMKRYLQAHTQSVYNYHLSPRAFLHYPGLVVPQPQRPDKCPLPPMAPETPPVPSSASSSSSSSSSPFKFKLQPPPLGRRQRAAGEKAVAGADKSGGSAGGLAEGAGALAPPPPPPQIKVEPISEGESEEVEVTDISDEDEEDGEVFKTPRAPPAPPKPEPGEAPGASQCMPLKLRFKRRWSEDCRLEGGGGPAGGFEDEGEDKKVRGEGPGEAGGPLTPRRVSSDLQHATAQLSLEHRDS
Summary of the method: as §1

ETV3L = biological target: T9, ETV3L (Homo sapiens, UniProt Q6ZN32 1-361)
T9 sequence: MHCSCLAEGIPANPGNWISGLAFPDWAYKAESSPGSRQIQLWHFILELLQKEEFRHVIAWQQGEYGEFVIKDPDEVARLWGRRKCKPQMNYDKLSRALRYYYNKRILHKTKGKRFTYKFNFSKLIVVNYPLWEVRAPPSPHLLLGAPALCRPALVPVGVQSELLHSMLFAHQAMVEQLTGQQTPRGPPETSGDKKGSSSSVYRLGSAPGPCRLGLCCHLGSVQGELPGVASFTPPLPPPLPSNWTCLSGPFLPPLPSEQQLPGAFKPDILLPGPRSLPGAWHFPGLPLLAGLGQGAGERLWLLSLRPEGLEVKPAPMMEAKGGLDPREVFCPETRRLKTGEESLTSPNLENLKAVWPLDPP
Summary of the method: as §1

ETS2 = biological target: T10, ETS2 (Homo sapiens, UniProt P15036 1-469)
T10 sequence: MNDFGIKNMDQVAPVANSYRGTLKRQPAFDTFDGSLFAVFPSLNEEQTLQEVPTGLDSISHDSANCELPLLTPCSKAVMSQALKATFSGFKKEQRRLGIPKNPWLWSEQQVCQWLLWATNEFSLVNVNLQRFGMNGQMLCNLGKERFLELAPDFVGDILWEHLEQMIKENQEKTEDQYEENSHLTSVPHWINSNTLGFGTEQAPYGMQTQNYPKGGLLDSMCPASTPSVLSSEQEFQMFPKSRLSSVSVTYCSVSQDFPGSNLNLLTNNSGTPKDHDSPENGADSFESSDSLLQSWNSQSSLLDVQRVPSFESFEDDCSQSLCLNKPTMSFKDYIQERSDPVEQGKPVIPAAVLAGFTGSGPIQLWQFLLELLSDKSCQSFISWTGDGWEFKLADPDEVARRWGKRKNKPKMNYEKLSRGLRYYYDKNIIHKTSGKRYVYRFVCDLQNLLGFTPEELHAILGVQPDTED
Summary of the method: as §1

SPDEF = biological target: T11, SPDEF (Homo sapiens, UniProt O95238 1-335)
T11 sequence: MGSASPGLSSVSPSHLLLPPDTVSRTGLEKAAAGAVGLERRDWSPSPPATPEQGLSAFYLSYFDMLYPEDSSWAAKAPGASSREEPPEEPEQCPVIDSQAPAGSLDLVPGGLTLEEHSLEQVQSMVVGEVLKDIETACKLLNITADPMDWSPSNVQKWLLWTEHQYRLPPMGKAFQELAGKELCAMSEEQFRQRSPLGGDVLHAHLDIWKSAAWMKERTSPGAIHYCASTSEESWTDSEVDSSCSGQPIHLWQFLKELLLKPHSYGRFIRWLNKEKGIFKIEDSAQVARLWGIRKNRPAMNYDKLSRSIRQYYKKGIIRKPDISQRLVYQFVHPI
Summary of the method: as §1

ETV7 = biological target: T12, ETV7 (Homo sapiens, UniProt Q9Y603 1-341)
T12 sequence: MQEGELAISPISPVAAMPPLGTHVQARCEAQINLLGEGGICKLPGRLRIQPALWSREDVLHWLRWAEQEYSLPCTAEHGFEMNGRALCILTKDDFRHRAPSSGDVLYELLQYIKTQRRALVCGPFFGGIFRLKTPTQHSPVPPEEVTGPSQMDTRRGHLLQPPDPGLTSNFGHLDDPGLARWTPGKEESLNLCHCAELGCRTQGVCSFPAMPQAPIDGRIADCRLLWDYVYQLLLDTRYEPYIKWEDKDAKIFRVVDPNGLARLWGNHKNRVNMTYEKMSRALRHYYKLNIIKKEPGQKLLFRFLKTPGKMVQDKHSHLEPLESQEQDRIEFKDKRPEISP
Summary of the method: as §1

ETV3 = biological target: T13, ETV3 (Homo sapiens, UniProt P41162-2 1-143)
T13 sequence: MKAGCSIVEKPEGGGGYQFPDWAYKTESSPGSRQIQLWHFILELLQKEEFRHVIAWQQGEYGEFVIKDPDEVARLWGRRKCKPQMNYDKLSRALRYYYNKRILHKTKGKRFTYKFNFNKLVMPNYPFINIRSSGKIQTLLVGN
Summary of the method: as §1

ETV6 = ETV6 (Homo sapiens, UniProt P41212 1-452)
Chain of ETV6 (P41212 whole entry): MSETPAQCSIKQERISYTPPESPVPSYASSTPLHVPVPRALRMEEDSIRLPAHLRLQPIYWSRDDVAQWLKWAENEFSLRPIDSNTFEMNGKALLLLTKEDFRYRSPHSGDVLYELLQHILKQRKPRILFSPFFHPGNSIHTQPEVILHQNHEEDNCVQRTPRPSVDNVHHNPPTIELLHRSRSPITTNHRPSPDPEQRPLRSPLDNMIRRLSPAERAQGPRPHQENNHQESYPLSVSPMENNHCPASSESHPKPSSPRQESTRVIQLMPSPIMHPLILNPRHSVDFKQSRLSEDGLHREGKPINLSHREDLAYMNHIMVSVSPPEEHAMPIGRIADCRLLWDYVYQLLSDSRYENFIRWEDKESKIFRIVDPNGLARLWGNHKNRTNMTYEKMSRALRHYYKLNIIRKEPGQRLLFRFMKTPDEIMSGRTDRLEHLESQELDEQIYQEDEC
Summary of the method: as §1

GGCTAC
binding signal (ELK1): 1.12 fold enrichment (6-mer frequency, TF over GST control) | binding signal (GABPA): 1.18 fold enrichment (6-mer frequency, TF over GST control) | binding signal (ERG): 1.09 fold enrichment (6-mer frequency, TF over GST control) | binding signal (ELF1): 1.26 fold enrichment (6-mer frequency, TF over GST control) | binding signal (EHF): 1.07 fold enrichment (6-mer frequency, TF over GST control) | binding signal (SPIB): 1.16 fold enrichment (6-mer frequency, TF over GST control) | binding signal (FEV): 1.1 fold enrichment (6-mer frequency, TF over GST control) | binding signal (ETV5): 1.22 fold enrichment (6-mer frequency, TF over GST control) | binding signal (ELF4): 1.17 fold enrichment (6-mer frequency, TF over GST control) | binding signal (ELK4): 1.1 fold enrichment (6-mer frequency, TF over GST control) | binding signal (ELF3): 1.18 fold enrichment (6-mer frequency, TF over GST control) | binding signal (ETV1): 1.12 fold enrichment (6-mer frequency, TF over GST control) | binding signal (ERF): 1.12 fold enrichment (6-mer frequency, TF over GST control) | binding signal (ETV3L): 1.16 fold enrichment (6-mer frequency, TF over GST control) | binding signal (ETS2): 1.2 fold enrichment (6-mer frequency, TF over GST control) | binding signal (SPDEF): 1.22 fold enrichment (6-mer frequency, TF over GST control) | binding signal (ETV7): 1.26 fold enrichment (6-mer frequency, TF over GST control) | binding signal (ETV3): 1.07 fold enrichment (6-mer frequency, TF over GST control) | binding signal (ETV6): 1.2 fold enrichment (6-mer frequency, TF over GST control)
